The results in this text go back to PubChem BioAssay AID504832 (National Center for Advancing Translational Sciences (NCATS), 2011).

SMILES strings stand for the structures. About 18,000 (5.8%) of roughly 310,000 compounds were called active. Where a call stands in place of a potency, no number is given. About 22% were inconclusive and are not listed. This is one part of a sample in which actives are shown more often than they occur. The call rests on the fitted dose curve; in most records, active means well fitted inhibition curve with a large enough effect; inconclusive means small, poorly fitted or top-dose-only effect, or another doubt; inactive means no such curve, though single readings can be large or run the other way.
Potency means the concentration at half of the fitted maximal effect.

The nature of the assay: Primary qHTS for delayed death inhibitors of the malarial parasite plastid, 48 hour incubation. Particulars: P. falciparum luciferase growth in erythrocytes; series mostly up to 28.7 µM. The gist of the method: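 Read-out is firefly luciferase luminescence from an integrated reporter in P. falciparum, so falling signal marks reduced parasite growth. Infected erythrocytes were at 2% hematocrit and 0.1% parasitemia (final) in Albumax-supplemented RPMI 1640.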
In general terms: qHTS replaces the single test concentration by a dilution series.
In the case of `O=c1c2ccccc2cnn1Cc1n[nH]c(=S)n1-c1ccccc1F`, the Potency result was “inactive”.
For the compound `CCCc1nn2c(=O)cc(CSCC(=O)Nc3cccc(C)c3)nc2s1`, the Potency result was “inactive”.
`CN1CCN(S(=O)(=O)c2cccc(C(=O)N3CCc4ccccc43)c2)CC1`: the Potency entry was “inactive”.
The value for `COc1cc2[nH]c(=O)n(Cc3ccc(C(=O)NC4CCN(Cc5ccccc5)CC4)cc3)c(=O)c2cc1OC` was 13.1 µM (active); that for `CCC(C)N(C(=O)Cn1nc(C)c([N+](=O)[O-])c1C)C1CCS(=O)(=O)C1` (stereo not drawn) was “inactive”; that for `CCOc1ccc2[nH]c(=O)c(CN(CCCO)S(=O)(=O)c3ccc(F)cc3)cc2c1` was “inactive”.
For `O=C(NNS(=O)(=O)c1ccc(F)cc1)C1CCCCC1`, the Potency entry is “inactive”.
The value for `COc1ccc(C2Nc3ccccc3C(=O)N2c2ccc(F)cc2)cc1Cn1nnc2ccccc21` (stereo not drawn) was 6.57 µM (active); that for `COc1ccc2ccccc2c1/C=N/NC(=O)c1cc(C)[nH]n1` was “inactive”; that for `O=S(=O)(c1cccc(-c2cn3ccccc3n2)c1)N1CCCC1` was “inactive”.
The value for `CN(C)S(=O)(=O)c1ccc(N2CCCC2)c(C(=O)NCc2ccccc2)c1` was “inactive”; that for `COc1ccc(C(=O)CCC(=O)Nc2ccc(Cl)cc2)cc1` was “inactive”.
In the case of `O=C(OCC(=O)N1CCCCCC1)c1cnc(Cl)c(Cl)c1`, the Potency result was “inactive”.
Take `COc1ccc(C(=O)Nc2ccc3nc(N4CCCCC4)cc(C)c3c2)cc1OC`: the Potency is 3.7 µM (active).
The value for `O=C(NCc1cc(F)cc(C(F)(F)F)c1)C1CCC(=O)N(C2CCCC2)C1` (stereo not drawn) was “inactive”; that for `Cc1nnnn1/C(=C\c1ccccc1)C(=O)OCC(=O)N1CC2(C)CC1CC(C)(C)C2` (stereo not drawn) was 11.7 µM (active); that for `CN(C(=O)COC(=O)CNC(=O)C12CC3CC(CC(C3)C1)C2)c1ccccc1` was “inactive”.
Consider `COc1ccc(OC)c(S(=O)(=O)n2c([N+](=O)[O-])cnc2C)c1`, for which the Potency result is “inactive”.
The value for `Cn1c(=O)n(C)c2cc(S(=O)(=O)N3CCCc4ccccc43)ccc21` was “inactive”; that for `CCc1ccc(-c2cc(C(=O)NN3CCN(C)CC3)c3ccccc3n2)cc1` was “inactive”; that for `CCc1ccccc1NC(=O)c1cccs1` was “inactive”.
As to `O=C(Nc1ccc(-c2csc(Nc3cccc(C(F)(F)F)c3)n2)cc1)c1cccc(C(F)(F)F)c1`, the Potency was 9.28 µM (active).
`COc1cc(OC)c(C(=O)NC2CCCCCC2)cc1OC`: the Potency result is “inactive”.
The value for `O=C(NC1CCCC1)C(c1ccc(N2CCOCC2)cc1)N(C(=O)c1ccco1)c1ccccc1F` (stereo not drawn) was 10.4 µM (active); that for `O=C(NCCS(=O)(=O)NCc1ccc(F)cc1)c1ccccc1` was “inactive”.
Take `Cc1ccsc1C(=O)N[C@@H](C)c1nnc2ccccn12`: the Potency entry was “inactive”.
`Cn1c(N)c(C(=O)COC(=O)COc2ccc(Cl)cc2)c(=O)n(C)c1=O`: the Potency entry was “inactive”.
The value for `CCNC(=O)N1CCCC(C(=O)c2ccc(-c3ccccc3)cc2)C1` (stereo not drawn) was “inactive”.
`COc1ccc(CN2CCC(n3nccc3NC(=O)CCCc3ccccc3)CC2)cc1C`: the Potency entry is “inactive”.
With `CCc1ccccc1NC(=O)/C(=C/c1ccccc1)c1ccccc1`, the Potency was 5.22 µM (active).
As to `Cc1ccc(S(=O)(=O)N2CCN(C)CC2)cc1`, the Potency entry is “inactive”.
On to `CS(=O)(=O)N1CCc2cc(C(=O)Nc3ccccc3Br)ccc21`, for which the Potency entry is “inactive”.
Regarding `CCOC(=O)C1(Cc2cccc(OC)c2)CCN(Cc2csc(C(C)=O)c2)CC1`, the Potency result was “inactive”.
On to `O=C(CN1CCOCC1)Nc1ccccc1`, for which the Potency result was “inactive”.
The value for `N#C/C(=C\c1ccc(-c2cccc([N+](=O)[O-])c2)o1)C(=O)NCCN1CCOCC1` was 10.4 µM (active); that for `COc1ccc(CCn2nnnc2C(c2ccccc2)N2CCN(C)CC2)cc1OC` (stereo not drawn) was “inactive”; that for `Cn1ncc2c(N3CCCCC3)nc(NCCCO)nc21` was “inactive”.
`Oc1ccc(N=Nc2nccs2)c(O)c1`: the Potency was 9.28 µM (active).
Consider `COc1cc(OC)cc(-c2c(-c3cccs3)c3cc(-c4ccc(OC)cc4F)ccc3n2C)c1`, for which the Potency was 13.1 µM (active).
The value for `Cn1c(=O)c2c(nc(NCCNC(=O)c3ccco3)n2Cc2ccccc2F)n(C)c1=O` was “inactive”; that for `Cc1ccc(S(=O)(=O)n2cccc2CO)cc1` was “inactive”; that for `Cc1ccc(C2Nc3ccccc3C(=O)N2CCN2CCNC2=O)cc1` (stereo not drawn) was “inactive”.
As for `CC(=O)c1c(C)[nH]c(C(=O)CN2C(=O)NC(C)(C)C2=O)c1C`, the Potency result was “inactive”.
The value for `COC(=O)C1=C(Nc2ccc(OC)cc2)C=C(C)C(C(=O)OC)C1c1ccc(C)cc1` (stereo not drawn) was 10.4 µM (active); that for `Cn1c(=O)c2[nH]c(NCC3CCCO3)nc2n(-c2ccccc2)c1=O` (stereo not drawn) was “inactive”; that for `CNC(=O)c1ccsc1NC(=O)c1ccc(S(=O)(=O)N2CCOCC2)cc1` was “inactive”.
Consider `Cc1cc(NC(=O)CCC(=O)N(Cc2ccccc2)C(C(=O)NC2CCCC2)c2ccc(C)o2)no1` (stereo not drawn), for which the Potency entry was “inactive”.
Regarding `Cc1ccccc1NC(=O)COc1cccc2c1CCNC2=O`, the Potency result is “inactive”.
Regarding `N#CCSc1nc(-c2ccccc2)nc2ccc(F)cc12`, the Potency entry is “inactive”.
Turning to `COc1ccc(N2CCN(C(=O)CN3C(=O)COc4ccccc43)CC2)cc1`, the Potency entry is “inactive”.
Take `CCCn1c(=N)n(CC(=O)c2ccc(Cl)c(Cl)c2)c2ccccc21`: the Potency is 7.38 µM (active).
`O=C(NCc1cccc(Cl)c1)C1CCN(c2nnc(N3CCCC3=O)s2)CC1`: the Potency result is “inactive”.
On to `COc1ccc(CSc2nnnn2-c2ccc(C(=O)O)cc2)cc1`, for which the Potency result was “inactive”.
On to `COc1ccc(C(=O)NC(=S)N2CCNC(=O)C2CC(=O)OC(C)C)cc1` (stereo not drawn), for which the Potency entry is “inactive”.
Take `COc1cnc(-c2ccccn2)nc1Oc1ccc(C(C)(C)C)cc1`: the Potency was 1.65 µM (active).
For `CN(C)C(=O)Oc1ccc2c(c1)O/C(=C\c1ccccc1)C2=O`, the Potency entry is “inactive”.
With `CN1CCc2cc3c(cc2[C@H]1[C@@H]1OC(=O)c2c1ccc1c2OCO1)OCO3`, the Potency entry was “inactive”.
With `COc1ccc(CC(=O)NC2CCSc3ccccc32)cc1OC` (stereo not drawn), the Potency entry was “inactive”.
Take `CCCc1nc2ccccc2c(=O)n1/N=C/c1ccc(O)c(O)c1`: the Potency entry was “inactive”.
As for `CCOC(=O)CC1C(=O)NCCN1C(=O)COc1ccc(Br)cc1C` (stereo not drawn), the Potency result was “inactive”.
With `Cc1nc2nc(C)c(NS(=O)(=O)c3ccc(C(C)(C)C)cc3)c(=O)n2[nH]1`, the Potency result is “inactive”.
Turning to `Cc1cc(-c2csc(N)n2)c(C)n1-c1ccccc1`, the Potency was 14.7 µM (active).
On to `CCCOc1ccc(C(=O)CCC(=O)OC(C)C(=O)Nc2ccc(NC(C)=O)cc2)cc1` (stereo not drawn), for which the Potency result was “inactive”.
The value for `O=C(c1ccccc1)N1N=C(c2ccccc2O)CC1c1ccc(Br)cc1` (stereo not drawn) was 3.7 µM (active).
The value for `CCS(=O)(=O)N1CCN(C(=O)c2cccs2)CC1` was “inactive”; that for `O=C(CCCn1c(=O)[nH]c2cc(Cl)ccc2c1=O)NCCN1CCN(c2ccccc2)CC1` was “inactive”; that for `CN(C(=O)CCNC(=O)Cn1ccc2ccccc2c1=O)c1ccc(Br)cc1` was “inactive”.
Take `Cc1c(NC(=O)C(C)Oc2cccc(Cl)c2)c(=O)n(-c2ccccc2)n1C` (stereo not drawn): the Potency entry was “inactive”.
Regarding `CCCCN1C(=O)/C(=C2/Sc3ccc(Cl)cc3N2CC)SC1=S`, the Potency entry was “inactive”.
For the compound `Nc1c(C(=O)OCC(=O)Nc2ccc(OC(F)F)cc2)[nH]c(=O)[nH]c1=O`, the Potency entry was “inactive”.
As to `COCCn1c(SCc2nc3cc(OC)c(OC)cc3c(=O)[nH]2)nnc1-c1ccncc1`, the Potency entry is “inactive”.
As to `CSC(=S)N/N=C/c1c[nH]c2ccccc12`, the Potency entry is “inactive”.
In the case of `C/C(CC(=O)NCc1ccc(Cl)cc1)=N\NC(=O)COc1ccc(C)cc1Br`, the Potency result was “inactive”.
With `CCn1c(=N)c(S(=O)(=O)c2ccc(F)cc2)cc2c(=O)n3ccccc3nc21`, the Potency result is “inactive”.
Consider `CCn1cc(CN2CCC(C(=O)Nc3cccc(-c4cccc(Cl)c4)c3)CC2)cn1`, for which the Potency result was “inactive”.
Take `Cc1ccc2c(CN3CCN(S(=O)(=O)c4ccccc4C(F)(F)F)CC3)cc(=O)oc2c1`: the Potency is 11.7 µM (active).
As to `CC(/C=C/c1ccccc1)=N\NC(=O)C1CC1(C)c1ccccc1` (stereo not drawn), the Potency was 11.7 µM (active).
As for `Cc1ccc(S(=O)(=O)NCC(=O)N(CC(=O)NCC2CCCO2)c2cccc(F)c2)cc1` (stereo not drawn), the Potency result is “inactive”.
For the compound `CNC(=O)C1CC(=O)N(c2ccc(OCC(=O)Nc3ccccc3C)cc2)C1` (stereo not drawn), the Potency result is “inactive”.
On to `CC(C(=O)c1ccc(-c2ccccc2)cc1)[n+]1cccc(Br)c1` (stereo not drawn), for which the Potency result is “inactive”.
The value for `COCCOC1CCN(C(=O)c2ccc(OC)c(OC3CCN(C(C)C)CC3)c2)CC1` was “inactive”; that for `CC(=O)OC(COc1ccc(F)cc1)Cn1cnc2ccccc21` (stereo not drawn) was “inactive”; that for `Cc1ccccc1NC(=O)C1CCCN(C(=O)NCc2ccccc2)C1` (stereo not drawn) was “inactive”.
As for `CC(=O)c1c(C)[nH]c(C(=O)COc2ccc3c(C)cc(=O)oc3c2)c1C`, the Potency result is “inactive”.
With `Cc1noc(C)c1CCC(=O)N1CCCC(CO)(Cc2ccccc2)C1` (stereo not drawn), the Potency result was “inactive”.
Turning to `COc1ccc(C)cc1N(C)C(=O)c1coc(=O)c2ccccc12`, the Potency entry is “inactive”.
The value for `NS(=O)(=O)c1ccc(CCNC(=O)CN2C(=O)c3ccccc3S2(=O)=O)cc1` was “inactive”; that for `CCCSc1nc2c(c(=O)[nH]c(=O)n2C)n1CCc1ccccc1` was “inactive”.
The value for `COc1ccc(S(=O)(=O)N2CCC(C(=O)N3CCCC3)CC2)cc1C` was “inactive”.
Consider `O=C(CSc1nnnn1-c1ccc(O)cc1)c1ccc(F)cc1`, for which the Potency result was “inactive”.
On to `CO[C@H]1[C@@H]2C=CO[C@@H](O[C@H]3O[C@@H](CO)[C@H](O)[C@@H](O)[C@@H]3O)[C@@H]2[C@@]2(CO)O[C@@H]12`, for which the Potency entry is “inactive”.
On to `COc1ccc(-n2nc(C(=O)NCC(=O)N3CCN(c4ccccc4OC)CC3)c3ccccc3c2=O)c(OC)c1`, for which the Potency is 1.04 µM (active).
In the case of `Cc1ccc(-c2csc3nnc(SCC(=O)NCc4ccco4)n23)cc1`, the Potency is 9.28 µM (active).
Consider `O=C(NCCc1ccc(F)cc1)c1ccc2nccnc2c1`, for which the Potency result is “inactive”.
As to `Cc1cccc(NC(=O)Nc2nnc(-c3ccccc3)o2)c1`, the Potency result was “inactive”.
The value for `CC(C)(C)NC(=O)NC(=O)COC(=O)Cc1ccc(Cl)cc1Cl` was “inactive”; that for `Cc1cc2c(cc1C)[n+](C)cn2CC(O)COCC1CC=CCC1` (stereo not drawn) was 2.94 µM (active).
The value for `CC(C)Cn1c(N)c(C(=O)COC(=O)C2CCCN2C(=O)c2cccs2)c(=O)n(C)c1=O` (stereo not drawn) was “inactive”; that for `Cc1ccsc1C(=O)NCCc1ccco1` was “inactive”.
As to `CCCc1cc(-c2n[nH]c(=S)n2CC)c2ccccc2n1`, the Potency was 1.31 µM (active).
`O=C(/C=C/c1ccco1)NC(=S)N1CCCCC1`: the Potency entry is “inactive”.
Take `COc1cc(C(c2c(NC(=O)c3ccco3)sc(C)c2C)N2CCOCC2)cc(OC)c1OC` (stereo not drawn): the Potency is 10.4 µM (active).
Consider `COc1ccccc1CNS(=O)(=O)c1c(C)[nH]c(C)c1C(=O)N1CCCCC1`, for which the Potency entry was “inactive”.
With `COc1ccc(-c2[nH]ncc2/C=N/NC(=O)c2cc(Br)ccc2O)c(OC)c1`, the Potency entry is “inactive”.
The value for `COc1ccc(NS(=O)(=O)c2cc(NC(=O)/C=C/c3cc(OC)c(OC)c(OC)c3)ccc2N2CCCCC2)cc1` was 1.17 µM (active); that for `COc1ccc(C(=O)CCc2ccccc2O)c(OC)c1` was “inactive”; that for `CCn1c(SCc2ccccc2)nc2c(c1=O)SCC2` was “inactive”.
In the case of `Cc1ccc(S(=O)(=O)N(C)CC(=O)OCC(=O)Nc2ccccc2)cc1`, the Potency result was “inactive”.
